Only some compounds are listed: those with a hit (about 15% of all), similar ones and a draw of the others.
SARS PLpro yeast: qHTS of Yeast-based Assay for SARS-CoV PLP; AID 485353, 2010; S. cerevisiae expressing SARS-CoV PLpro, growth rescue; Potency, µM (doses to about 32.9 µM), without a hit: top-dose activity, positive = growth rescue, most hits filed as activators; hit rate 0.19% among 330,000; calls by dose curve; further: potency means the concentration at half of the fitted maximal effect; 0% is about no effect; nearly all actives have a fitted effect of over 55% in size
Sm TGR block: qHTS Assay for the Inhibitors of Schistosoma Mansoni Peroxiredoxins; Potency, µM (series often up to 114 µM), inactives show at the top dose activity change, negative = inhibition, hits mostly inhibitors; Schistosoma mansoni thioredoxin glutathione reductase (TGR), Q962Y6; hit rate 3% among 360,000; purified TGR, DTNB reduction, TNB absorbance 405 nm; further: potency means the concentration at half of the fitted maximal effect; on the % scale 0 is the no-effect control and ±100 the full control effect; nearly all actives have a fitted effect of over 60% in size
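Kinetic colorimetric format: TGR-catalysed, NADPH-driven DTNB reduction monitored via TNB absorbance. Enzyme dispensed at 20 nM; compound exposure 15 min at room temperature before reaction start.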
HCV inhibitor: qHTS Assay for Inhibitors of Hepatitis C Virus (HCV) | Huh7.5.1 HCVcc-Cre infection, luciferase reporter, 44 h | Potency, µM (top dose mostly 41.8 µM), without a hit: at the highest dose activity change, negative = inhibition, actives largely listed as inhibitors | hit rate 3.4% among 340,000; further: potency means the concentration at half of the fitted maximal effect; on the % scale 0 is the no-effect control and ±100 the full control effect
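Reporter virus HCVcc-Cre (~0.5 moi) infects cells exposed to compound; seeding density 1,000 cells/well with 4 h settling beforehand. Luminescence, 15 sec read, taken 44 h post-infection following a 15 min RT substrate incubation.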
Pf growth 48h: Primary qHTS for delayed death inhibitors of the malarial parasite plastid, 48 hour incubation. P. falciparum luciferase growth in erythrocytes, 48 h. Potency, µM (top dose mostly 28.7 µM), inactives show top-dose activity change, negative = inhibition, most hits filed as inhibitors. hit rate 5.9% among 310,000. AID 504832, 2011; further: potency means the concentration at half of the fitted maximal effect; on the % scale 0 is the no-effect control and ±100 the full control effect
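Erythrocytes infected with P. falciparum carrying an integrated firefly luciferase reporter (2% hematocrit, 0.1% parasitemia final) were exposed to compounds in RPMI 1640 with 0.5% Albumax at 37 C, 5% CO2. Growth inhibition was scored as reduced luminescence.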
HCMV inh: qHTS Assay for inhibitors of the human cytomegalovirus (HCMV); HFF cells, HCMV-luciferase reporter, 72 h; hits give low values; activity change, negative = inhibition, % at 57.5 µM; hit rate 4.5% among 410,000; in the data active means activity change below about -60%; inconclusive means no clear call, values can overlap the other calls; inactive means above about -39%; further: on the % scale 0 is the no-effect control and ±100 the full control effect
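Compounds were evaluated in HFFs infected with an HCMV luciferase reporter virus (MOI 1 PFU/cell). Luciferase in lysates collected 72 h post infection served as the replication measure.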
Pf growth 96h: Primary qHTS for delayed death inhibitors of the malarial parasite plastid, 96 hour incubation; P. falciparum luciferase reporter growth, 96 h; Potency, µM (titrated, usually from 28.7 µM), for the others: at the top dose activity change, negative = inhibition, actives largely listed as inhibitors; hit rate 6.9% among 320,000; further: potency means the concentration at half of the fitted maximal effect; on the % scale 0 is the no-effect control and ±100 the full control effect
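Compounds incubated with erythrocytes infected by luciferase-expressing P. falciparum (2% hematocrit, 0.05% parasitemia final) for 96 hours, 37 C in 5% CO2. Growth inhibition scored as decreased luciferase luminescence.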
* hit, by the source's call; ? = inconclusive; / = no result given; + = active, no number; ! = not active in a repeat; [ ] = another dose, or the depositor's remark. Unless noted, the call rests on the fitted dose curve; in most records, active means well fitted curve in the direction sought with a large enough effect; inconclusive means small, poorly fitted or top-dose-only effect, or another doubt; inactive means no such curve, though single readings can be large; an effect the other way counts as inactive or inconclusive.

SMILES	SARS PLpro yeast	Sm TGR block	HCV inhibitor	Pf growth 48h	HCMV inh	Pf growth 96h
CCN(CC)CCNCc1ccc(-c2ccc(Cl)cc2)o1	0%	?	?	?	-14	12µM*
C=CCCCCCCCCC(=O)Nc1ncccn1	-1%	12%	2%	6%	-27	21%
CCOC(=O)c1c(NC(=O)C2c3ccccc3Oc3ccccc32)sc(C)c1C	/	-2%	/	/	13	/
Cc1ccc(/C=N/Nc2cccc3cccnc23)c(O)c1	-14%	32µM*	?	0%	150	190%
CCN(C(=O)CSc1nnc(NCc2ccccc2)s1)C1CCS(=O)(=O)C1 (configuration not stated)	0%	-3%	8%	15%	-74*	?
Cn1c(CN2CCN(c3ccc(Cl)cc3)CC2)nc2ccccc21	8.9µM*	1%	-17%	-12%	24	?
Fc1ccc(NC(=S)NC2CC3CCC(C2)N3Cc2ccco2)cc1 (configuration not stated)	0%	/	-13%	-3%	-11	-18%
COc1ccc(CC2CC(=O)N(c3ccc(C)cc3)C2=O)cc1 (configuration not stated)	0%	9%	2%	1%	7	-10%
CC(=O)NC(Cc1ccccc1)C(=O)NC(Cc1ccccc1)C(=O)O (configuration not stated)	0%	?	4%	-1%	-32	61%
CCOC(=O)c1c(C)c(C(=O)NCc2ccc(Cl)cc2)c(C)n1CC	/	-1%	/	/	?	/
CC(C(=O)NCc1ccc(F)cc1)n1ccc2cc(S(=O)(=O)N3CCCC3)ccc21 (configuration not stated)	-8%	0%	11µM*	?	-28	?
CC(=O)Nc1ccc(S(=O)(=O)N2CCC(C(=O)c3ccc(F)cc3)CC2)cc1	3%	1%	?	-15%	1	20%
COc1ccc2cc(C3c4cc(OC)c(OC)cc4CCN3C(=O)c3ccco3)c(=O)[nH]c2c1 (configuration not stated)	2%	-12%	-5%	5.2µM*	156	26%
CCCCCn1c(N2CCN(Cc3ccccc3)CC2)nc2c1c(=O)[nH]c(=O)n2C	6%	4%	10µM*	12µM*	-33	?
O=C(Nc1nc2cc3c(cc2s1)OCCO3)c1ccco1	-13%	-35%	?	-39%	-92*	-65%
CN(CCc1cn[nH]c1)Cc1nc(C(c2ccccc2)c2ccccc2)no1	-3%	-1%[57.1 µM]	7%	?	-26	-15%
O=C(Nc1cccc([N+](=O)[O-])c1)N1CCCCCC1	2%	2%	-2%	23%	-3	3.7µM*
Cc1cc(NC(=O)c2cc3n(n2)C(C(F)(F)F)CC(c2ccco2)N3)n(-c2ccccc2)n1 (configuration not stated)	1%	-22%	?	9.3µM*	-34	?
CCc1ccc(NC(=O)C2=CC(c3cccs3)=NS(=O)(=O)N2C)cc1	13%	0%	?	49%	-75*!	29%
COc1cc([N+](=O)[O-])ccc1NC(=O)C1C2C=CC(C2)C1C(=O)O (configuration not stated)	0%	-2%	19%	?	53	12µM*
COc1ccc(C2N(Cc3ccccc3)CC(=O)N2/N=C(\C)c2ccccc2)cc1 (configuration not stated)	6%	7%	2%	10%	-31	-13%
O=C(Nc1ccccc1Oc1ccccc1)c1cccc([N+](=O)[O-])c1	-10%	8%	?	0%	56	7%
CC(C)[C@H](CN(N=O)[C@@H](Cc1ccccc1)CN(C)N=O)N(CCc1ccccc1)N=O	0%	29%	?	?	67	?
Cc1cc(C)c(NC(=S)N(Cc2cccnc2)Cc2ccco2)c(C)c1	-10%	-15%	?	14%	?	-1%
O=C(COc1ccccc1)NCC(c1ccc(Cl)cc1)N1CCCCC1 (configuration not stated)	/	5%	/	/	-2	/
SMILES	SARS PLpro yeast	Sm TGR block	HCV inhibitor	Pf growth 48h	HCMV inh	Pf growth 96h
Cc1cc(C(=O)N/N=C/c2ccco2)n[nH]1	-4%	14%	1%	122%	7	0%
Cc1cc2c(cc1C)C(c1ccsc1)CC(=O)N2 (configuration not stated)	1%	6%	22%	95%	-11	4.7µM*
CC1(C)Cc2cccc(OCC(=O)Nc3cc(S(C)(=O)=O)ccc3Cl)c2O1	4%	-14%	?	?	0	?
O=C(Nc1ccnn1C1CCN(C2CCC2)CC1)c1ccccc1Cl	-4%	-1%	1%	13%	-23	94%
Cc1cc(=O)oc2c(C(=O)/C=C\c3cccs3)c(O)ccc12	-61%	-10%	5%	-9%	?	13µM*
CC(=O)c1ccc(OC(=O)Oc2ccc(C(C)=O)cc2)cc1	/	/	23%	/	28	/
Cc1cc2nc(-c3ccccc3Br)n(C(C(=O)NC(C)(C)C)c3ccccc3)c2cc1C (configuration not stated)	/	/	/	/	-99*	/
COc1cc2c(cc1OC)C(COc1ccc(F)cc1)N(C(=O)Cc1ccc(F)cc1)CC2 (configuration not stated)	/	5%	/	/	8	/
COc1cc(C#Cc2c(-c3cncn3C)n(C)c3ccc(-c4ccc5[nH]ccc5c4)cc23)cc(OC)c1	-1%	0%	?	1.5µM*	23	0.83µM*
COc1cc(Cl)c(CNC[C@H]2O[C@@H](n3cnc(C(N)=O)n3)[C@H](O)[C@@H]2O)c(Cl)c1O	/	/	22%	/	-15	/
COC(=O)c1c(NC(=O)C2c3ccccc3Oc3ccccc32)sc(C)c1C	0%	3%	?	19%	10	?
COc1ccc(C2Nc3ccccc3C(=O)N2Cc2ccccc2)cc1OC (configuration not stated)	/	/	0%	/	39	/
CCCNC(=O)CSc1nnc(NC(=O)C2CC(=O)N(c3ccccc3OC)C2)s1 (configuration not stated)	/	/	/	/	-16	/
CCOC(=O)c1ccccc1NC(=O)CN(c1ccc(OCC)cc1)S(C)(=O)=O	0%	-10%	/	12%	/	24%
CCOc1ccccc1CNS(=O)(=O)c1cc(-c2onc(C)c2C)ccc1OC	/	-5%	/	/	+	/
Cc1noc2ncnc(Sc3ccc(Br)cc3)c12	0%	?	32µM*	?	-106*	?
O=C(c1nnsc1S(=O)(=O)c1ccc(Cl)cc1)N1CCOCC1	-11%	11µM*	?	-54%	52	?
Cc1cc(C)c(C(=O)CC(=O)c2ccccc2Cl)c(O)c1	-8%	9%	-9%	24%[0.00184 µM]	-70*	?
CCOC(=O)c1c(C)oc2c1cc(O)c1ccccc12	3%	-20%	32µM*	120%	179	-2%
CSc1ccc(OC2(C)CCN(Cc3ccc(OC(F)(F)F)cc3)C2)cc1 (configuration not stated)	/	/	/	/	3	/
CC1Oc2cc3c(-c4c(O)cc(O)c5c(O)c6c(cc45)OC(C)C(C)C6=O)c(O)cc(O)c3c(O)c2C(=O)C1C (configuration not stated)	2%	32µM*	?	0.37µM*	/	0.52µM*
Cc1cc(N2CCOCC2)ccc1/C=C1\NC(=O)N(CC(=O)Nc2ccc(F)cc2)C1=O	0%	/	3%	58%	-25	2.9µM*

Bioassay records from PubChem BioAssay.
